# Screens deposited in PubChem BioAssay by National Center for Advancing Translational Sciences (NCATS).
# HCV inh: HCV inhibition; Potency, µM (doses to about 41.8 µM), for the others: top-dose activity change, negative = inhibition, actives largely listed as inhibitors; Huh7.5.1 HCVcc-Cre infection, luciferase reporter, 44 h; 340,000 tested, 3.4% active; AID 651820
#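 1,000 cells/well; 4 h culture; + compound; + HCVcc-Cre (~0.5 moi); 44 h; luciferase substrate, RT 15 min; read 15 sec.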
# AmpC no deterg: blocks E. coli AmpC beta-lactamase in detergent-free assay. AmpC nitrocefin hydrolysis, absorbance 480 nm, 0.0001% Triton. Potency, µM (titrated, usually from 57.1 µM), for the others: top-dose activity change, negative = inhibition, most hits filed as inhibitors. 330,000 tested, 0.52% active. AID 485341;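 note: plate controls were no compound for no effect and no enzyme for full effect; nearly all actives have a fitted effect of over 20% in size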
# Target sequence (P00811 whole entry, looked up): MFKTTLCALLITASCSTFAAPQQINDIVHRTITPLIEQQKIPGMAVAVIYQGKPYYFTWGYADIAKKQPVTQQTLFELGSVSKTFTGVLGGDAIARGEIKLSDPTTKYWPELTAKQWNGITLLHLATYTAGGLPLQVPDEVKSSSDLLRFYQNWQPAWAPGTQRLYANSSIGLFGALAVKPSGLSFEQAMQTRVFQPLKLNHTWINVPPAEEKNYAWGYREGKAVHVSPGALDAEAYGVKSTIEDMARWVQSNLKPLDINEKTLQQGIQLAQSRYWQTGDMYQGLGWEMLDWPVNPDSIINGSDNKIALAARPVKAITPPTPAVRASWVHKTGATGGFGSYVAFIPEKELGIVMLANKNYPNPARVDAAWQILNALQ
#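 20 mM phosphate pH 7.0 + 0.01% (detergent screen) or 0.0001% Triton X-100; 5.3 nM AmpC reagent; cpd preinc 15 min RT; nitrocefin (800 uM stock) to start; A480 q20 s × 4 min; Activity was normalised to no-enzyme and no-compound control wells.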
# Pf growth 96h: P. falciparum growth inhibition at 96 hours | P. falciparum luciferase reporter growth, 96 h | Potency, µM (doses to about 28.7 µM), for inactives: top-dose activity change, negative = inhibition, usual class: inhibitors | 320,000 tested, 6.9% active
#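 Two parasite generations (96 h, 37 C, 5% CO2) of compound exposure in infected erythrocytes (0.05% parasitemia, 2% hematocrit). Luciferase-reporter P. falciparum; decreased luminescence indicates inhibited growth, aimed at apicoplast-acting delayed death.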
# AMA1-RON2 inh: inhibitors of Plasmodium falciparum AMA1-RON2 interaction; AlphaScreen AMA1-biotinylated RON2 peptide binding; Potency, µM (doses to about 58.2 µM), without a hit: top-dose activity change, negative = inhibition, hits mostly inhibitors; 360,000 tested, 0.2% active;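 note: 0% = vehicle wells and -100% = peptide control; nearly all actives have a fitted effect of over 45% in size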
#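 AMA1 (3D7) with his tag at 25 nM final met compounds first, then biotinylated RON2 peptide at 25 nM; detection used donor plus acceptor beads, 10 µg/mL apiece, read by AlphaScreen after 30 min at room temperature.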
# AmpC detergent: AmpC beta-lactamase inhibition with detergent present; AmpC hydrolysis of nitrocefin, absorbance 480 nm, 0.01% Triton; Potency, µM (doses to about 114 µM), for inactives: top-dose activity change, negative = inhibition, usual class: inhibitors; 370,000 tested, 0.041% active; AID 485294;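 note: 0% = no-compound wells and -100% = no-enzyme wells; nearly all actives have a fitted effect of over 25% in size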
#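 20 mM phosphate pH 7.0 + 0.01% (detergent screen) or 0.0001% Triton X-100; 5.3 nM AmpC reagent; cpd preinc 15 min RT; nitrocefin (800 uM stock) to start; A480 q20 s × 4 min; Activity was normalised to no-enzyme and no-compound control wells.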
# Pf growth 48h: P. falciparum growth inhibition at 48 hours (one generation); P. falciparum luciferase growth in erythrocytes, 48 h; Potency, µM (series often up to 28.7 µM), for inactives: at the highest dose activity change, negative = inhibition, hits mostly inhibitors; 310,000 tested, 5.9% active
#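 Cell-based growth assay: transgenic P. falciparum expressing firefly luciferase, cultured in red cells within RPMI 1640 containing 0.5% w/v Albumax, 24 mM bicarbonate and gentamycin. A drop in luciferase activity indicates inhibition.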
# Starred values were filed as active, the others as inactive; ? = inconclusive; / = no result shown; [ ] = dose if it differs, or a comment. Sampled rows, rich in hits. Any-hit rate of the full collection: about 11%. Calls come from the whole dose curve; as a rule, active = well fitted curve in the direction sought with a large enough effect; inconclusive = small, poorly fitted or top-dose-only effect, or another doubt; inactive = no such curve, though single readings can be large; an effect the other way counts as inactive or inconclusive. Unless noted, % is set by controls: 0 for no effect and ±100 for the full control effect; potency is the fitted concentration of half-maximal effect.
SMILES,HCV inh,AmpC no deterg,Pf growth 96h,AMA1-RON2 inh,AmpC detergent,Pf growth 48h
CN(CC(=O)NCCc1ccc(S(N)(=O)=O)cc1)Cc1c(F)cccc1Cl,-4%,-9%,-5%,0%,9%,-20%
CCOc1ccc(-c2nnc(SCC(=O)Nc3cccc(C#N)c3)o2)cc1,/,/,/,/,5%,/
CC(=O)Nc1ccc(-c2nnc3n(CC(C)C)c(=O)c4ccccc4n23)cc1,/,/,/,/,19%,/
O=C1CN(C(=O)Cc2ccc(F)cc2)C(c2ccccc2)c2cc(Cl)ccc2N1 (stereo not drawn),/,/,/,/,7%,/
Cc1ccc(NS(=O)(=O)c2ccc(-c3ccc(=O)[nH]n3)o2)cc1N(C)C,4%,-15%,-13%,18%,-6%,18%
Cc1ccc(-n2c(C)nc3c(cnn3-c3ccc(C)c(C)c3)c2=O)cc1C,-3%,-16%,50%,13%,?,/
CCCn1c2ccccc2c2cnn(CC(=O)N3CCN(c4ccccc4)CC3)c(=O)c21,/,/,/,/,-7%,/
Cc1cc(C(C)(C)C)cc(C)c1C[n+]1ccc2ccccc2c1,?,29%,1.3µM*,-1%,6%,1.2µM*
COc1ccc(-c2csc(NC3CCCCC3)n2)c(OC)c1,?,-39%,?,-22%,-7%,9.3µM*
CCCSc1ccc([C@@H]2[C@@H]3C(=O)N(C)C(=O)[C@@H]3[C@]3(C(=O)OC)CCCCN23)cc1OC,-25%,204%,?,-10%,-7%,13µM*
Cc1ccc(N(C)S(=O)(=O)c2ccc(-c3coc(C)n3)cc2)cc1,/,/,/,/,-6%,/
COC(=O)c1ccccc1OCCCCN1CC(C)OC(C)C1 (stereo not drawn),4%,-26%,7%,-5%,7%,35%
CCOC(=O)c1cnc2cc(-c3ccc(Br)cc3)nn2c1C,9%,-19%,13µM*,9%,0%,46%
N#C/C(=C\c1cn[nH]c1-c1ccccc1)C(=O)NC1CCCCCC1,25µM*,-19%,?,-4%,?,?
C(#Cc1ccccc1)C[N+]1(CC#Cc2ccccc2)CCCC1,-18%,7%,?,3%,-4%,2.3µM*
CC(C)N(CC#CC(O)(c1ccccc1)c1ccccc1)CCO,8%,0%,2.3µM*,6%,0%,-11%
Cc1nn(C)c2c1c(C(F)(F)F)cc(=O)n2C(C)C(=O)NCCC(C)C (stereo not drawn),/,/,/,/,26%,/
COc1ccc(-c2csc(NC(=O)Nc3ccccc3)n2)cc1,?,-24%,-3%,0%,-15%,/
CN(CC(=O)Nc1ccc(Cl)cc1)c1ccc(S(=O)(=O)N2CCCCC2)cc1[N+](=O)[O-],13µM*,-49%,2.9µM*,14%[2.32 µM],-12%,?
COc1ccc(CNC(=O)CN2C(=O)c3cccnc3Oc3ccc(C)cc32)cc1,/,/,/,/,-2%,/
CCOC(=O)Cn1nc(-c2ccccc2)c2cnc3ccc(OCC)cc3c21,/,/,/,/,4%,/
CCN1CCc2c(sc(-n3cccc3)c2C(C)NC(=O)Nc2ccc(C(=O)OC)cc2)C1 (stereo not drawn),/,/,/,/,21%,/
COc1ccc(CCNC(=O)c2ccc3c(c2)N(Cc2ccc(Cl)cc2)C(=O)c2ccccc2S3)cc1OC,/,/,/,/,2%,/
COc1ccccc1N(CC(=O)Nc1cc(C)on1)S(=O)(=O)c1cccc(C(F)(F)F)c1,-5%,-21%,?,-7%,-6%,13µM*
CCN(Cc1ccccc1)S(=O)(=O)c1cc(C(=O)Nc2cc(Cl)cc(Cl)c2)ccc1F,/,/,/,/,13%,/
SMILES,HCV inh,AmpC no deterg,Pf growth 96h,AMA1-RON2 inh,AmpC detergent,Pf growth 48h
N#CC1=C2Sc3ccccc3N2CCCC1=O,23%,-14%,60%,-2%,0%,-4%
CC1C(=O)N2CCCc3cc(S(=O)(=O)NCCc4ccccc4)cc1c32 (stereo not drawn),?,2%,2.1µM*,0%,3%,-1%
Cc1cc2oc(=O)cc(C)c2cc1NC(=O)CCl,?,-16%,4.7µM*,6%,3%,?
CCc1ccc(NC(=O)c2ccc(F)c(S(=O)(=O)N(CC)c3ccccc3)c2)cc1,?,-21%,?,9%[11.6 µM],-4%,9.3µM*
CC(C)(C)OC(=O)NCCCC[C@H](NC(=O)c1nc[nH]c1C(=O)N1CCN(C(=O)OC(C)(C)C)CC1)C(=O)OC(C)(C)C,-16%,197%,8.3µM*,58%,8%,?
COc1cc(C(=O)OCc2csc(CC(=O)Nc3ccccc3C)n2)ccc1OCC(C)C,?,9%,9.3µM*,16%,-14%,13µM*
COc1cc(OC)cc(C(=O)NNC(=O)CCC2CCCC2)c1,29%,-20%,/,29%,/,/
COc1cccc(Cn2c(Oc3cccc(C)c3)nc3c2c(=O)n(C)c(=O)n3C)c1,11µM*,116%,17%,-20%,-13%,?
Cc1cccc(N(C(=O)c2snc(C(N)=O)c2N)C(C(=O)NC2CCCC2)c2ccc(C)o2)c1 (stereo not drawn),?,6%,28%,3%,6%,8.3µM*
Cc1nn(-c2ccc(N3CCOCC3)nn2)c(C)c1CCC(=O)NCc1ccc(Cl)cc1,/,/,/,/,2%,/
c1ccc2c(c1)CC1CNCc3cccc(c31)S2 (stereo not drawn),?,-1%,10µM*,-12%,-11%,?
CC(C)NC(=O)CCS(=O)(=O)c1ccc(Br)s1,0%,-18%,0.47µM*,0%,0%,38%
O=C(Nc1nc(-c2ccc(S(=O)(=O)N3CCCCCC3)cc2)cs1)c1cccs1,?,?,43%,-13%,?,?
Cc1cccc(NC(=O)c2cc(S(=O)(=O)NCc3ccc4c(c3)OCO4)ccc2F)c1C,/,/,/,/,4%,/
CCS(=O)(=O)N1CCc2cc(C(=O)NCc3ccc(Cl)cc3)ccc21,/,/,/,/,16%,/
CC(=O)C1=C(C)NC(SCC(=O)Nc2nc3ccccc3s2)=C(C#N)C1c1ccc(Cl)cc1 (stereo not drawn),?,-19%,6.6µM*,8%,-2%,7.4µM*
Cc1cccc(C(=O)Nc2cccc(NC(=O)c3ccccc3)c2)c1,?,22µM*,?,-10%,3%,51%
Cc1cc(C2=NNC(=NCCc3ccccc3)SC2)c(C)n1-c1c(C)n(C)n(-c2ccccc2)c1=O,20%,73%,?,95%,-7%,6.6µM*
FC(F)(F)Oc1ccc(Nc2nc(N3CCOCC3)nc(N3CCOCC3)n2)cc1,-25%,-8%,12µM*,-6%,-11%,?
CCCCN(CC)C(=O)Cn1cc2c(n1)-c1c(oc(C(=O)N3CCCC3)c1C)CC2,/,/,/,/,-7%,/
CCCCN(c1ccccc1)S(=O)(=O)c1ccc2c(c1)CCN2C(=O)CCC(=O)O,15%,-27%,9.3µM*,8%,3%,?
COc1ccc(C(=O)NC2CCCCCC2)cc1S(=O)(=O)N1CCCc2ccccc21,?,-14%,10µM*,-15%,?,/
CCc1cc(=O)oc2cc(C)cc(OC(C)C(=O)NCC(O)c3ccccc3)c12 (stereo not drawn),-12%,23%,?,2%,-10%,?
